The values that follow come from PubChem BioAssay (NCI).

This is part of a sample that, as a whole, favours compounds with a hit. Of some 83,000 tested, about 20% had one in any assay.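 Each cell line was grown in a 96-well plate and treated with one concentration of compound for 48 hours. Values below 10 were considered active.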 The source made the active and inactive calls.

The experiment deals with MDA-MB-468 breast. In words: NCI-60 one-dose screen, 48 h (100 = growth as untreated, 0 = no growth, -100 = all killed). Conditions: 10 µM unless noted.
For the molecule `Cc1sc2c(c1C)c(=O)nc1c(-c3nc4ccccc4s3)n[nH]n12`, the growth is 101% (inactive). In the case of `CCCOC(=O)Nc1nc2ccc(SCC(C)C)cc2s1`, the growth was -9.94% (active). As to `COc1ccc(-c2nc(-c3nc4ccc(OC)cc4[nH]3)c3ccccn23)cc1`, the growth is 72.2% (inactive). For the molecule `Nc1nc(-c2ccccc2)nc(N)c1N=O`, the growth is 72.4% (inactive). With `COc1ccccc1-n1cc(C#N)c(N)c1C(=O)c1ccc(Br)cc1` the figure was 31.3% (inactive); with `Brc1ccc(Oc2ccc(Nc3ncnc4onc(-c5ccccc5)c34)cc2)cc1`, 103% (inactive); with `CCNc1ccc2ccccc2c1N=Nc1ccc(N=Nc2ccccc2)cc1`, 104% (inactive). As to `COc1cc(NCC(C)(O)CN(CC(C)C)CC(C)C)c2nc(C)ccc2c1` (stereo not given), the growth is -11.4% (active). As for `CN1CCN(c2cnc(C(=O)Nc3cc(F)cc4cccnc34)cn2)CC1`, the figure is 9.54% (active).

`CC(=O)OC(C)c1cccc(C#N)c1` (stereo not given): the growth was 105% (inactive). Turning to `Cc1cnc(NC(=O)Nc2cc(Br)c(C)cc2OC[C@@H]2CNCCO2)cn1`, the growth was -26.7% (active). As to `c1ccc2nc(Cn3c[n+](Cc4ccc5ccccc5n4)c4ccccc43)ccc2c1`, the growth is -19.3% (active). Regarding `CC(C)c1ccc(-n2c(=S)[nH]c3sc4c(c3c2=O)CCC(=O)C4)cc1`, the growth was 58.6% (inactive). With `C=C1C(=O)O[C@H]2[C@H]1CC/C(COC(=O)C(=O)c1cn(C)c3ccc(Cl)cc13)=C\CC[C@@]1(C)O[C@@H]21` the figure was -88.2% (active); with `CC(=O)N1N=C(c2ccc(Nc3nc(NCCO)nc(NCCO)n3)cc2)CC1c1ccc(Cl)cc1` (stereo not given), 105% (inactive).

For `O=C(CI)NCCNc1cccc2c(S(=O)(=O)O)cccc12`, the growth is 100% (inactive).

On to `CCOC(=O)c1c(C)nc2c(c1N)C(=O)C(=O)N2Cc1ccc(C(F)(F)F)cc1`, for which the growth is 77.8% (inactive). For `COc1cc2c(c(OC)c1OC)CCC(c1cccc(NC(=O)c3cccc(Cl)c3)c1)O2` (stereo not given), the growth is 60.2% (inactive). With `CN1CCC(=C(c2ccccc2)c2ccccc2)C(c2ccccc2)C1` (stereo not given) the figure was 87.6% (inactive). Consider `O=C(O)C1(C(=O)O)CCC1.[NH2-].[NH2-].[Pt+2]`, for which the growth is 106% (inactive).

Take `Cn1cnc([N+](=O)[O-])c1Sc1ncn[nH]1`: the growth is 73.5% (inactive). In the case of `Cc1n[nH]c(=O)n(/N=C\c2c[nH]c3ccccc23)c1=O`, the growth is 106% (inactive). With `O=C(N/N=C/c1ccc([N+](=O)[O-])s1)c1[nH]c2ccc(Br)cc2c1-c1ccccc1`, the growth was 24.8% (inactive). Turning to `O=C(Cc1ccc(/C=C/C(=O)c2ncc[nH]2)cc1)Nc1cc(C(F)(F)F)cc(C(F)(F)F)c1`, the growth was 65.3% (inactive).

Consider `CC(C)(C)C(=O)/C=C/c1ccc([N+](=O)[O-])cc1`, for which the growth is 45.5% (inactive). Turning to `COc1ccccc1NC(=O)C1=C(C)NC(C)=C(C(=O)Nc2ccccc2OC)C1c1cccc([N+](=O)[O-])c1`, the growth was 74.3% (inactive). As to `COc1cc(-c2nnc(-c3nc(-c4cc(OC)c(OC)c(OC)c4)n4ccccc34)o2)ccc1N`, the growth was 97.7% (inactive). Regarding `O=C(Cn1cc(CN2CCN(c3ccnc4cc(Cl)ccc34)CC2)nn1)Nc1cccc([N+](=O)[O-])c1`, the growth is 92.8% (inactive). Consider `COc1ccc(-c2nc3ccc(-c4nnc(SCC(=O)Nc5ccc(C(=O)/C=C/c6ccc(Cl)cc6)cc5)o4)cc3[nH]2)cc1OC`, for which the growth was 102% (inactive). With `O=C(O)c1ccc(NCc2cn(-c3ccc(C(F)(F)F)cc3)nc2-c2ccc(C(=O)O)cc2)cc1`, the growth was 123% (inactive).

`O=C(OC1CCCC1)c1ccccc1Cl`: the growth is 132% (inactive). Regarding `COc1ccc2cc(Cn3cc[n+](Cc4ccc5ccccc5c4)c3)ccc2c1`, the growth is -22.9% (active). With `Clc1ccc(CN2COc3c(ccc4cccnc34)C2)cc1Cl`, the growth is -71.9% (active).

As for `N#CSCC1CC(O)(c2ccccc2)CC(c2ccc(Cl)cc2)O1` (stereo not given), the growth is 47.3% (inactive). As for `Cc1nc(NC(=O)NC2CCCCC2)sc1C(=O)NN`, the figure is 97.3% (inactive); as for `CC1=C/C(=C(\c2cc(C)c(O)c(C(=O)O)c2)c2c(Cl)cccc2Cl)C=C(C(=O)O)C1=O`, 104% (inactive); as for `C=C1C(=O)O[C@H]2[C@H]1CC/C(COC(=O)NCc1nc3ccccc3[nH]1)=C\CC[C@@]1(C)O[C@@H]21`, 43.7% (inactive). As for `CCN(CC)c1ccc(N=O)cc1`, the figure is 23.7% (inactive). As for `O=C1CCCCN1CCCCC#Cc1cccc(C#Cc2cccnc2)c1`, the growth is 73.8% (inactive). On to `Cc1ccc(S(=O)(=O)Nc2ccc(Cl)cc2)cc1`, for which the growth is 107% (inactive).
